Results reported in the supplement of paper PMC4022240.
± gives the standard deviation.

Legend:
Experiment in all cases: peptide microarray binding signal (635 nm), min-max normalized on array (fraction of array maximum); higher = stronger binding
[1] = molecular target: T1, HaloTag-ATRX ADD domain (163-292)
T1 chain: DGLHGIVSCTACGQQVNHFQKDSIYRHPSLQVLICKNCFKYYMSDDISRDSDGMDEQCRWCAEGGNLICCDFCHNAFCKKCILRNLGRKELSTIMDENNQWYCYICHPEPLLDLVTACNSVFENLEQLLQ
In short: (§1)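 Arrays carried histone 13-mer peptide–cellulose conjugates printed in triplicate on nitrocellulose alongside a Cy3 tracer. After overnight blocking at 4°C, they were incubated for 1 h at 4°C with biotin-labelled HaloTag reader fusions (10 nM to 1 μM) plus streptavidin-Alexa Fluor 647, or with rabbit histone antibodies (1:10,000 to 1:2,000) plus anti-rabbit Alexa 647. Scanning on an Axon GenePix 4000B used 635 nm for signal and 532 nm for misprints. The binding signal reported is each triplicate's mean spot intensity after per-library min-max scaling.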

[2] = molecular target: HaloTag-ING2 PHD (mouse Ing2 200-280)
In short: as §1

[3] = molecular target: anti-H3K4me3 antibody ab8580
In short: as §1

[4] = molecular target: anti-H3K9me3 antibody ab8898
In short: as §1

[5] = peptide region: H3 50-62, peptide modifications: H3K56me1 H3S57ph, binder concentration: 1:2,000 dilution
[6] = peptide region: H3 50-62, peptide modifications: H3K56me1 H3S57ph, binder concentration: 1:10,000 dilution
[7] = peptide region: H3 50-62, peptide modifications: H3K56ac, binder concentration: 1:2,000 dilution
[8] = peptide region: H3 50-62, peptide modifications: H3K56ac, binder concentration: 1:10,000 dilution
[9] = peptide region: H3 50-62, peptide modifications: H3K56ac H3S57ph, binder concentration: 1:2,000 dilution
[10] = peptide region: H3 50-62, peptide modifications: H3K56ac H3S57ph, binder concentration: 1:10,000 dilution
[11] = peptide region: H3 73-85, peptide modifications: H3K79me1 H3T80ph, binder concentration: 1:2,000 dilution
[12] = peptide region: H3 73-85, peptide modifications: H3K79me1 H3T80ph, binder concentration: 1:10,000 dilution
[13] = peptide region: H3 50-62, peptide modifications: H3K56me2 H3T58ph, binder concentration: 1:2,000 dilution
[14] = peptide region: H3 50-62, peptide modifications: H3K56me2 H3T58ph, binder concentration: 1:10,000 dilution
[15] = peptide region: H3 50-62, peptide modifications: H3K56me2, binder concentration: 1:2,000 dilution
[16] = peptide region: H3 50-62, peptide modifications: H3K56me2, binder concentration: 1:10,000 dilution
[17] = peptide region: H3 50-62, peptide modifications: H3K56me3 H3S57ph, binder concentration: 1:2,000 dilution
[18] = peptide region: H3 50-62, peptide modifications: H3K56me3 H3S57ph, binder concentration: 1:10,000 dilution
[19] = peptide region: H3 50-62, peptide modifications: H3K56ac H3T58ph, binder concentration: 1:2,000 dilution
[20] = peptide region: H3 50-62, peptide modifications: H3K56ac H3T58ph, binder concentration: 1:10,000 dilution
[21] = peptide region: H3 73-85, peptide modifications: H3K79me1, binder concentration: 1:2,000 dilution
[22] = peptide region: H3 73-85, peptide modifications: H3K79me1, binder concentration: 1:10,000 dilution
[23] = peptide region: H3 73-85, binder concentration: 1:2,000 dilution
[24] = peptide region: H3 73-85, binder concentration: 1:10,000 dilution

## EIRRYQKSTELLI [H3 50-62 E I R R Y Q Kme Sph T E L L I]
[1]; peptide region: H3 50-62, peptide modifications: H3K56me1 H3S57ph, binder concentration: 50 nM
  peptide microarray binding signal: 0.00125 ± 3.7e-05
[1]; peptide region: H3 50-62, peptide modifications: H3K56me1 H3S57ph, binder concentration: 500 nM
  peptide microarray binding signal: 0.00143 ± 2.3e-05
[2]; peptide region: H3 50-62, peptide modifications: H3K56me1 H3S57ph, binder concentration: 10 nM
  peptide microarray binding signal: 0.00209 ± 2.4e-05
[2]; peptide region: H3 50-62, peptide modifications: H3K56me1 H3S57ph, binder concentration: 100 nM
  peptide microarray binding signal: 0.00085 ± 2.5e-05
[3]; [5]
  peptide microarray binding signal: 0.000264 ± 7.4e-06
[3]; [6]
  peptide microarray binding signal: 0.000342 ± 3.8e-06
[4]; [5]
  peptide microarray binding signal: 0.000861 ± 8.7e-05
[4]; [6]
  peptide microarray binding signal: 0.000519 ± 5.6e-06

## EIRRYQKSTELLI [H3 50-62 E I R R Y Q Kac S T E L L I]
[1]; peptide region: H3 50-62, peptide modifications: H3K56ac, binder concentration: 50 nM
  peptide microarray binding signal: 0.0121 ± 0.00021
[1]; peptide region: H3 50-62, peptide modifications: H3K56ac, binder concentration: 500 nM
  peptide microarray binding signal: 0.0135 ± 0.0015
[2]; peptide region: H3 50-62, peptide modifications: H3K56ac, binder concentration: 10 nM
  peptide microarray binding signal: 0.00913 ± 0.00065
[2]; peptide region: H3 50-62, peptide modifications: H3K56ac, binder concentration: 100 nM
  peptide microarray binding signal: 0.0108 ± 0.00062
[3]; [7]
  peptide microarray binding signal: 0.0016 ± 0.00024
[3]; [8]
  peptide microarray binding signal: 0.00211 ± 0.00015
[4]; [7]
  peptide microarray binding signal: 0.00222 ± 0.00049
[4]; [8]
  peptide microarray binding signal: 0.00173 ± 6.6e-05

## EIRRYQKSTELLI [H3 50-62 E I R R Y Q Kac Sph T E L L I]
[1]; peptide region: H3 50-62, peptide modifications: H3K56ac H3S57ph, binder concentration: 50 nM
  peptide microarray binding signal: 0.00069 ± 9.4e-06
[1]; peptide region: H3 50-62, peptide modifications: H3K56ac H3S57ph, binder concentration: 500 nM
  peptide microarray binding signal: 0.00119 ± 4e-05
[2]; peptide region: H3 50-62, peptide modifications: H3K56ac H3S57ph, binder concentration: 10 nM
  peptide microarray binding signal: 0.00197 ± 4.2e-05
[2]; peptide region: H3 50-62, peptide modifications: H3K56ac H3S57ph, binder concentration: 100 nM
  peptide microarray binding signal: 0.000567 ± 6.4e-06
[3]; [9]
  peptide microarray binding signal: 5.66e-05
[3]; [10]
  peptide microarray binding signal: 0.000399 ± 2.6e-05
[4]; [9]
  peptide microarray binding signal: 0.000861 ± 5.4e-05
[4]; [10]
  peptide microarray binding signal: 0.000577 ± 6.2e-06

## EIAQDFKTDLRFQ [H3 73-85 E I A Q D F Kme Tph D L R F Q]
[1]; peptide region: H3 73-85, peptide modifications: H3K79me1 H3T80ph, binder concentration: 50 nM
  peptide microarray binding signal: 0.001034 ± 5.2e-06
[1]; peptide region: H3 73-85, peptide modifications: H3K79me1 H3T80ph, binder concentration: 500 nM
  peptide microarray binding signal: 0.00181 ± 3.2e-05
[2]; peptide region: H3 73-85, peptide modifications: H3K79me1 H3T80ph, binder concentration: 10 nM
  peptide microarray binding signal: 0.00281 ± 8.7e-05
[2]; peptide region: H3 73-85, peptide modifications: H3K79me1 H3T80ph, binder concentration: 100 nM
  peptide microarray binding signal: 0.00135 ± 7.3e-05
[3]; [11]
  peptide microarray binding signal: 0.000283
[3]; [12]
  peptide microarray binding signal: 0.000342 ± 3.8e-06
[4]; [11]
  peptide microarray binding signal: 0.000921 ± 0.00013
[4]; [12]
  peptide microarray binding signal: 0.000634

## EIRRYQKSTELLI [H3 50-62 E I R R Y Q Kme2 S Tph E L L I]
[1]; peptide region: H3 50-62, peptide modifications: H3K56me2 H3T58ph, binder concentration: 50 nM
  peptide microarray binding signal: 0.00116 ± 2.9e-05
[1]; peptide region: H3 50-62, peptide modifications: H3K56me2 H3T58ph, binder concentration: 500 nM
  peptide microarray binding signal: 0.00181 ± 4.2e-05
[2]; peptide region: H3 50-62, peptide modifications: H3K56me2 H3T58ph, binder concentration: 10 nM
  peptide microarray binding signal: 0.00286 ± 0.00011
[2]; peptide region: H3 50-62, peptide modifications: H3K56me2 H3T58ph, binder concentration: 100 nM
  peptide microarray binding signal: 0.000992 ± 1.1e-05
[3]; [13]
  peptide microarray binding signal: 0.000415 ± 1.5e-05
[3]; [14]
  peptide microarray binding signal: 0.000456 ± 4.9e-06
[4]; [13]
  peptide microarray binding signal: 0.00199 ± 0.00011
[4]; [14]
  peptide microarray binding signal: 0.000923 ± 1.9e-05

## EIRRYQKSTELLI [H3 50-62 E I R R Y Q Kme2 S T E L L I]
[1]; peptide region: H3 50-62, peptide modifications: H3K56me2, binder concentration: 50 nM
  peptide microarray binding signal: 0.01 ± 0.00043
[1]; peptide region: H3 50-62, peptide modifications: H3K56me2, binder concentration: 500 nM
  peptide microarray binding signal: 0.0165 ± 0.0014
[2]; peptide region: H3 50-62, peptide modifications: H3K56me2, binder concentration: 10 nM
  peptide microarray binding signal: 0.0135 ± 0.0033
[2]; peptide region: H3 50-62, peptide modifications: H3K56me2, binder concentration: 100 nM
  peptide microarray binding signal: 0.00624 ± 0.00068
[3]; [15]
  peptide microarray binding signal: 0.000868 ± 0.00013
[3]; [16]
  peptide microarray binding signal: 0.00171 ± 8.6e-05
[4]; [15]
  peptide microarray binding signal: 0.00953 ± 0.00056
[4]; [16]
  peptide microarray binding signal: 0.00323 ± 0.0002

## EIRRYQKSTELLI [H3 50-62 E I R R Y Q Kme3 Sph T E L L I]
[1]; peptide region: H3 50-62, peptide modifications: H3K56me3 H3S57ph, binder concentration: 50 nM
  peptide microarray binding signal: 0.00122 ± 2.2e-05
[1]; peptide region: H3 50-62, peptide modifications: H3K56me3 H3S57ph, binder concentration: 500 nM
  peptide microarray binding signal: 0.00224 ± 0.0003
[2]; peptide region: H3 50-62, peptide modifications: H3K56me3 H3S57ph, binder concentration: 10 nM
  peptide microarray binding signal: 0.00251 ± 0.0001
[2]; peptide region: H3 50-62, peptide modifications: H3K56me3 H3S57ph, binder concentration: 100 nM
  peptide microarray binding signal: 0.00142 ± 0.00012
[3]; [17]
  peptide microarray binding signal: 0.00238 ± 0.00081
[3]; [18]
  peptide microarray binding signal: 0.00177 ± 5e-05
[4]; [17]
  peptide microarray binding signal: 0.0141 ± 0.011
[4]; [18]
  peptide microarray binding signal: 0.0094 ± 0.0038

## EIRRYQKSTELLI [H3 50-62 E I R R Y Q Kac S Tph E L L I]
[1]; peptide region: H3 50-62, peptide modifications: H3K56ac H3T58ph, binder concentration: 50 nM
  peptide microarray binding signal: 0.00141 ± 1.8e-05
[1]; peptide region: H3 50-62, peptide modifications: H3K56ac H3T58ph, binder concentration: 500 nM
  peptide microarray binding signal: 0.001381 ± 1.3e-05
[2]; peptide region: H3 50-62, peptide modifications: H3K56ac H3T58ph, binder concentration: 10 nM
  peptide microarray binding signal: 0.002924 ± 2.8e-05
[2]; peptide region: H3 50-62, peptide modifications: H3K56ac H3T58ph, binder concentration: 100 nM
  peptide microarray binding signal: 0.00149 ± 1.5e-05
[3]; [19]
  peptide microarray binding signal: 0.0004719 ± 4.7e-06
[3]; [20]
  peptide microarray binding signal: 0.000514 ± 5.5e-06
[4]; [19]
  peptide microarray binding signal: 0.000468 ± 1.8e-05
[4]; [20]
  peptide microarray binding signal: 0.00104 ± 5.9e-05

## EIAQDFKTDLRFQ [H3 73-85 E I A Q D F Kme T D L R F Q]
[1]; peptide region: H3 73-85, peptide modifications: H3K79me1, binder concentration: 50 nM
  peptide microarray binding signal: 0.00649 ± 0.00015
[1]; peptide region: H3 73-85, peptide modifications: H3K79me1, binder concentration: 500 nM
  peptide microarray binding signal: 0.02 ± 0.0022
[2]; peptide region: H3 73-85, peptide modifications: H3K79me1, binder concentration: 10 nM
  peptide microarray binding signal: 0.0116 ± 0.0014
[2]; peptide region: H3 73-85, peptide modifications: H3K79me1, binder concentration: 100 nM
  peptide microarray binding signal: 0.00475 ± 0.00052
[3]; [21]
  peptide microarray binding signal: 0.00198 ± 0.00026
[3]; [22]
  peptide microarray binding signal: 0.00234 ± 9.2e-05
[4]; [21]
  peptide microarray binding signal: 0.0079 ± 0.00033
[4]; [22]
  peptide microarray binding signal: 0.00357 ± 0.00023

## EIAQDFKTDLRFQ [H3 73-85 E I A Q D F K T D L R F Q]
[1]; peptide region: H3 73-85, binder concentration: 50 nM
  peptide microarray binding signal: 0.0048 ± 0.00013
[1]; peptide region: H3 73-85, binder concentration: 500 nM
  peptide microarray binding signal: 0.0155 ± 0.00056
[2]; peptide region: H3 73-85, binder concentration: 10 nM
  peptide microarray binding signal: 0.008 ± 0.00096
[2]; peptide region: H3 73-85, binder concentration: 100 nM
  peptide microarray binding signal: 0.00248 ± 6.3e-05
[3]; [23]
  peptide microarray binding signal: 0.000264 ± 5.6e-06
[3]; [24]
  peptide microarray binding signal: 0.00228 ± 0.0003
[4]; [23]
  peptide microarray binding signal: 0.00308 ± 0.00021
[4]; [24]
  peptide microarray binding signal: 0.00236 ± 6.4e-05
